B1: ENSMUSG00000061578.324|Ksr2|150:154 (ssRNA)
RNA: GGGAGUUCUACAGUCCGACGAUCGCUUCGAUAUCCGCAUGCUAGUAGCUCAAUGACCCAGUGGGUCACAGUUCUAGGCGCUCCAAGGAAGCCAGGGGAGGGGGACUCCUCAGGAAGGAGUGACCAGUCACCUGCCUCCCAGGGUUCUGCCUUGCCCUUAAGCUAGGGUCCUUCAAGCAUCCACAGACUUAGACACACGUGGUAACAUGCUUGUAAUCCUGGCACUCUGGAGGCUGAGGCAGGAGGAUAACAAGUCUAGACUAUAUAUGAUUUCUGAGGGUCUGUUAGUGAAUAAGUACCUGGACUCUUGCGGUCGCACUAGUGUGGAAUUCUCGGGUGUCAAGG
B2: ENSMUSG00000032194.279|Kank2 (ssRNA)
RNA: GGGAGUUCUACAGUCCGACGAUCGCUUCGAUAUCCGCAUGCUAAUGAACAGAUAGAUGAAUGGAUGGAUGGACAGGUGGGUGGAUGGAUGGGUGGACGGAUGAGUGUGGGGUGGGUGGAUGGAUAAAUGAGCAAUGGAUGAGAAACUGGGUUGGCUGGUGGGUAGAUGUCAUGAUGGAGUCUUUGCACGUGUAUGAAACAGAAAACCAAACUUCAGGACAGACAGCUGCUGGUGUCUCUGGAUGCUCACAGCCUAGGGCACAUUUGAAAGGUCGUGCUCUGAGCUGAGCCCUGAGUUCCAGCCCUCUUGCGGUCGCACUAGUGUGGAAUUCUCGGGUGUCAAGG
B3: ENSMUSG00000032194.275|Kank2 (ssRNA)
RNA: GGGAGUUCUACAGUCCGACGAUCGCUUCGAUAUCCGCAUGCUAAUAAAUGAAUAGAUGGAUGGAUGAAUGAACAGAUAGAUGAAUGGAUGGAUGGACAGGUGGGUGGAUGGAUGGGUGGACGGAUGAGUGUGGGGUGGGUGGAUGGAUAAAUGAGCAAUGGAUGAGAAACUGGGUUGGCUGGUGGGUAGAUGUCAUGAUGGAGUCUUUGCACGUGUAUGAAACAGAAAACCAAACUUCAGGACAGACAGCUGCUGGUGUCUCUGGAUGCUCACAGCCUAGGGCACAUUUGAAAGGUCGUGCUCCUCUUGCGGUCGCACUAGUGUGGAAUUCUCGGGUGUCAAGG
B4: ENSMUSG00000032194.274|Kank2|91:95;178:182 (ssRNA)
RNA: GGGAGUUCUACAGUCCGACGAUCGCUUCGAUAUCCGCAUGCUAGGAUGCAUAAAUGAAUAGAUGGAUGGAUGAAUGAACAGAUAGAUGAAUGGAUGGAUGGACAGGUGGGUGGAUGGAUGGGUGGACGGAUGACACACGGGUGGGUGGAUGGAUAAAUGAGCAAUGGAUGAGAAACUGGGUUGGCUGGUGGGUAGAUGUCAUGAUGGAGUCUUUGCACGUCAUACAAACAGAAAACCAAACUUCAGGACAGACAGCUGCUGGUGUCUCUGGAUGCUCACAGCCUAGGGCACAUUUGAAAGGUCCUCUUGCGGUCGCACUAGUGUGGAAUUCUCGGGUGUCAAGG
B5: ENSMUSG00000032194.277|Kank2 (ssRNA)
RNA: GGGAGUUCUACAGUCCGACGAUCGCUUCGAUAUCCGCAUGCUAAUGGAUGGAUGAAUGAACAGAUAGAUGAAUGGAUGGAUGGACAGGUGGGUGGAUGGAUGGGUGGACGGAUGAGUGUGGGGUGGGUGGAUGGAUAAAUGAGCAAUGGAUGAGAAACUGGGUUGGCUGGUGGGUAGAUGUCAUGAUGGAGUCUUUGCACGUGUAUGAAACAGAAAACCAAACUUCAGGACAGACAGCUGCUGGUGUCUCUGGAUGCUCACAGCCUAGGGCACAUUUGAAAGGUCGUGCUCUGAGCUGAGCCCCUCUUGCGGUCGCACUAGUGUGGAAUUCUCGGGUGUCAAGG
B6: ENSMUSG00000032194.273|Kank2|97:101;184:188 (ssRNA)
RNA: GGGAGUUCUACAGUCCGACGAUCGCUUCGAUAUCCGCAUGCUAGUGGAUGGAUGCAUAAAUGAAUAGAUGGAUGGAUGAAUGAACAGAUAGAUGAAUGGAUGGAUGGACAGGUGGGUGGAUGGAUGGGUGGACGGAUGACACACGGGUGGGUGGAUGGAUAAAUGAGCAAUGGAUGAGAAACUGGGUUGGCUGGUGGGUAGAUGUCAUGAUGGAGUCUUUGCACGUCAUACAAACAGAAAACCAAACUUCAGGACAGACAGCUGCUGGUGUCUCUGGAUGCUCACAGCCUAGGGCACAUUUGACUCUUGCGGUCGCACUAGUGUGGAAUUCUCGGGUGUCAAGG
B7: ENSMUSG00000032194.276|Kank2 (ssRNA)
RNA: GGGAGUUCUACAGUCCGACGAUCGCUUCGAUAUCCGCAUGCUAGAAUAGAUGGAUGGAUGAAUGAACAGAUAGAUGAAUGGAUGGAUGGACAGGUGGGUGGAUGGAUGGGUGGACGGAUGAGUGUGGGGUGGGUGGAUGGAUAAAUGAGCAAUGGAUGAGAAACUGGGUUGGCUGGUGGGUAGAUGUCAUGAUGGAGUCUUUGCACGUGUAUGAAACAGAAAACCAAACUUCAGGACAGACAGCUGCUGGUGUCUCUGGAUGCUCACAGCCUAGGGCACAUUUGAAAGGUCGUGCUCUGAGCUCUCUUGCGGUCGCACUAGUGUGGAAUUCUCGGGUGUCAAGG
B8: ENSMUSG00000032194.278|Kank2 (ssRNA)
RNA: GGGAGUUCUACAGUCCGACGAUCGCUUCGAUAUCCGCAUGCUAGGAUGAAUGAACAGAUAGAUGAAUGGAUGGAUGGACAGGUGGGUGGAUGGAUGGGUGGACGGAUGAGUGUGGGGUGGGUGGAUGGAUAAAUGAGCAAUGGAUGAGAAACUGGGUUGGCUGGUGGGUAGAUGUCAUGAUGGAGUCUUUGCACGUGUAUGAAACAGAAAACCAAACUUCAGGACAGACAGCUGCUGGUGUCUCUGGAUGCUCACAGCCUAGGGCACAUUUGAAAGGUCGUGCUCUGAGCUGAGCCCUGAGUUCUCUUGCGGUCGCACUAGUGUGGAAUUCUCGGGUGUCAAGG
B9: ENSMUSG00000032194.272|Kank2|103:107;190:194 (ssRNA)
RNA: GGGAGUUCUACAGUCCGACGAUCGCUUCGAUAUCCGCAUGCUAGGGUGGGUGGAUGGAUGCAUAAAUGAAUAGAUGGAUGGAUGAAUGAACAGAUAGAUGAAUGGAUGGAUGGACAGGUGGGUGGAUGGAUGGGUGGACGGAUGACACACGGGUGGGUGGAUGGAUAAAUGAGCAAUGGAUGAGAAACUGGGUUGGCUGGUGGGUAGAUGUCAUGAUGGAGUCUUUGCACGUCAUACAAACAGAAAACCAAACUUCAGGACAGACAGCUGCUGGUGUCUCUGGAUGCUCACAGCCUAGGGCACCUCUUGCGGUCGCACUAGUGUGGAAUUCUCGGGUGUCAAGG
B10: ENSMUSG00000032194.274|Kank2 (ssRNA)
RNA: B4 RNA with C134G, A135U, C136G, A137U, C138G, C221G, A222U, U223A, A224U, C225G

Substitutions are numbered along the chain they refer to. In all, about 9,900 sequences were measured (“r (bound/input frequency ratio)”: median about 0.7, highest 2% from about 6.5 on). This excerpt belongs to a sample that is enriched for the highest values.

Chain of TDP-43 (Q13148 whole entry): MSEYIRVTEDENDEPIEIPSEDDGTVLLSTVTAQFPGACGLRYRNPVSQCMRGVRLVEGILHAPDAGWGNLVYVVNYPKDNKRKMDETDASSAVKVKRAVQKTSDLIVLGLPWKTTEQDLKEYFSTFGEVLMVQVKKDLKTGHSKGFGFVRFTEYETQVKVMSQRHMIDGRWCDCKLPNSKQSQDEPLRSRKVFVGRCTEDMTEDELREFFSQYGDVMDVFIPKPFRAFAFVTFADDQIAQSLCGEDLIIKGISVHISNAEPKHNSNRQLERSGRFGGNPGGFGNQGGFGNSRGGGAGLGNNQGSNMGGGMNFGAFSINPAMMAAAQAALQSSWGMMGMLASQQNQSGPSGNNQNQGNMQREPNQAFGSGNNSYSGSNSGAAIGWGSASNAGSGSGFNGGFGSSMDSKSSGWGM

This assay deals with TDP-43 (Homo sapiens, UniProt Q13148 1-414). Put plainly: RNA Bind-n-Seq with designed 260-mer pool; 25 mM Tris-HCl, 150 mM KCl, 3 mM MgCl2, BSA (printed 500 mg/mL), 20 units/mL SUPERase IN; pH not stated; 500 nM RNA pool, 1 h, 4 C; TDP-43 5, 50, 500 nM; high values mean tight binding. The following applies: protein: recombinant; tags: SBP (GST cleaved off with PreScission; pGEX-GST-SBP). In a few lines:
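Recombinant SBP-tagged TDP-43 at 5, 50 or 500 nM was captured on streptavidin beads, then incubated 1 h at 4 °C with 500 nM of an in vitro-transcribed 260-nt 3′ UTR oligo pool in 25 mM Tris-HCl, 150 mM KCl, 3 mM MgCl2, BSA and SUPERase IN. Bound RNA was washed, eluted with biotin, reverse transcribed, PCR-amplified and sequenced. Binding is R, each oligo's mapped-read-normalized abundance in the bound sample divided by its abundance in input. Duplicates used two independent protein batches.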
As for B1, the binding signal is 0.658 R (bound/input frequency ratio).

B2: the binding signal is 5.39 R (bound/input frequency ratio).

As to B3, the binding signal was 7.07 R (bound/input frequency ratio).

As to B4, the binding signal was 5.59 R (bound/input frequency ratio).

For B5, the binding signal is 7.21 R (bound/input frequency ratio).

In the case of B6, the binding signal is 6.83 R (bound/input frequency ratio).

For B7, the binding signal is 6.02 R (bound/input frequency ratio).

On to B8, for which the binding signal is 5.8 R (bound/input frequency ratio).

For B9, the binding signal is 5.68 R (bound/input frequency ratio).

Turning to B10, the binding signal is 6.07 R (bound/input frequency ratio).

Source of the values: publication PMC12864922, “TDP-43 directly inhibits mRNA accumulation in neurites through modulation of mRNA stability”.
